Data as given in PubChem BioAssay (Tox21).
Records with an inconclusive call do not appear. The source made the active and inactive calls. Unless noted, the call rests on the fitted dose curve; in most records, active means well fitted curve in the direction sought with a large enough effect in the repeat runs; inconclusive means weak or mixed curves; inactive means no such curve, though single readings can be large; an effect the other way counts as inactive or inconclusive.

What was measured:
[1] = qHTS assay for small molecules that induce genotoxicity in human embryonic kidney cells expressing luciferase-tagged ATAD5 (AID 651632); further: nearly all actives have a fitted effect of over 15% in size
Procedure, shortened: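 HEK293T cells carrying a luciferase reporter tagged to ATAD5 were exposed to compound or DMSO vehicle for 16 hr at 37C, 5% CO2. Amplite was added, and after 30 min at room temperature luciferase activity was read as a marker of ATAD5 induction.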

[2] = qHTS assay for small molecule agonists of the p53 signaling pathway - cell viability (AID 651633; calls by dose curve; further: nearly all actives have a fitted effect of over 30% in size; further: potency means the concentration at half of the fitted maximal effect)
Procedure, shortened: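 p53RE-bla cells were treated with compound for 16 hours at 37 C. Cytotoxicity was then measured as CellTiter-Glo luminescence after 30 min at room temperature.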

[3] = qHTS assay for small molecule disruptors of the mitochondrial membrane potential - cell viability (AID 720634; calls by dose curve; further: nearly all actives have a fitted effect of over 20% in size; further: potency means the concentration at half of the fitted maximal effect)
Procedure, shortened: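 HepG2 cells seeded overnight at 37 C, then exposed to compound or DMSO for 1 hr at 37 C, 5% CO2. m-MPI dye added, then CellTiter-Glo for 30 min at room temperature; viability read as ATP luminescence.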

[4] = qHTS assay to test for compound auto fluorescence at 590 nm (red) in HepG2 cells (AID 720674)
Procedure, shortened: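 Fluorescence at 590 nm emission following 540 nm excitation was recorded from HepG2 wells one hour after compound transfer, with DMSO-only wells as vehicle and Rose Bengal sodium equivalency as the scale.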

[5] = qHTS assay to test for compound auto fluorescence at 535 nm (green) in HepG2 cells (AID 720675)
[6] = qHTS assay to test for compound auto fluorescence at 460 nm (blue) in HEK293 cells (AID 720678)
Procedure, shortened: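 HEK293 cells (2,000/well, medium with 10% dialyzed FBS) attached 4-5 hr, then exposed to compound overnight at 37C, 5% CO2. Blue fluorescence read at 405/460 nm, with triamterene as reference fluorophore.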

[7] = qHTS assay to test for compound auto fluorescence at 590 nm (red) in HEK293 cells (AID 720679)
Procedure, shortened: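 HEK293 cells (2,000/well, 10% dialyzed FBS) attached 4-5 hr, then dosed with compound or DMSO and incubated overnight at 37C, 5% CO2. Red fluorescence read at 540/590 nm, Rose Bengal sodium as reference fluorophore.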

[8] = qHTS assay to test for compound auto fluorescence at 535 nm (green) in HEK293 cells (AID 720680)
[9] = qHTS assay to test for compound auto fluorescence at 460 nm (blue) in HEK293 cell free culture (AID 720681)
Procedure, shortened: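 Compounds were added to cell-free DMEM with 10% FBS and fluorescence read directly. The blue channel used 405 nm excitation and 460 nm emission, with triamterene as the reference fluorophore.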

[10] = qHTS assay to test for compound auto fluorescence at 535 nm (green) in HEK293 cell free culture (AID 720682)
Procedure, shortened: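 Each library compound, or DMSO control, is added by pintool to medium alone, comprising DMEM and 10% FBS. Emission at 535 nm following 485 nm excitation is quantified against fluorescein.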

[11] = qHTS assay to test for compound auto fluorescence at 590 nm (red) in HEK293 cell free culture (AID 720683)
Procedure, shortened: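 Cell-free wells of DMEM with 10% FBS received compound, and intrinsic fluorescence was read at excitation/emission 540/590 nm. Values expressed as equivalence to Rose Bengal sodium.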

[12] = qHTS assay to test for compound auto fluorescence at 590 nm (red) in HepG2 cell free culture (AID 720684)
Procedure, shortened: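 Compounds are added to culture medium (MEM, 10% FBS) lacking cells, then fluorescence is read at excitation 540 nm, emission 590 nm, with Rose Bengal sodium as the equivalency standard.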

[13] = qHTS assay to test for compound auto fluorescence at 460 nm (blue) in HepG2 cell free culture (AID 720685)
Procedure, shortened: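 Compound (23 nL) or DMSO pinned into cell-free MEM with 10% FBS; blue fluorescence read at 405/460 nm excitation/emission, expressed as auto-fluorescence equivalency to triamterene.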

[14] = qHTS assay to test for compound auto fluorescence at 535 nm (green) in HepG2 cell free culture (AID 720686)
[15] = qHTS assay to test for compound auto fluorescence at 460 nm (blue) in HepG2 cells (AID 720687)
Procedure, shortened: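 HepG2 cells in MEM with 10% FBS, attached overnight at 37 C, were exposed to compound or DMSO for 1 hr at 37 C, 5% CO2. Blue fluorescence was read at 405/460 nm, with triamterene as reference fluorophore.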

[16] = target: Glucocorticoid receptor (Homo sapiens) (UniProt P04150); experiment: qHTS assay to identify small molecule antagonists of the glucocorticoid receptor (GR) signaling pathway (AID 720692; active means well fitted inhibition curve with a large enough effect in the signal ratio in the repeat runs, not every such curve was filed as active; the % refers to the signal ratio; further: potency means the concentration at half of the fitted maximal effect)
Sequence of Glucocorticoid receptor (Homo sapiens) (P04150 whole entry, looked up): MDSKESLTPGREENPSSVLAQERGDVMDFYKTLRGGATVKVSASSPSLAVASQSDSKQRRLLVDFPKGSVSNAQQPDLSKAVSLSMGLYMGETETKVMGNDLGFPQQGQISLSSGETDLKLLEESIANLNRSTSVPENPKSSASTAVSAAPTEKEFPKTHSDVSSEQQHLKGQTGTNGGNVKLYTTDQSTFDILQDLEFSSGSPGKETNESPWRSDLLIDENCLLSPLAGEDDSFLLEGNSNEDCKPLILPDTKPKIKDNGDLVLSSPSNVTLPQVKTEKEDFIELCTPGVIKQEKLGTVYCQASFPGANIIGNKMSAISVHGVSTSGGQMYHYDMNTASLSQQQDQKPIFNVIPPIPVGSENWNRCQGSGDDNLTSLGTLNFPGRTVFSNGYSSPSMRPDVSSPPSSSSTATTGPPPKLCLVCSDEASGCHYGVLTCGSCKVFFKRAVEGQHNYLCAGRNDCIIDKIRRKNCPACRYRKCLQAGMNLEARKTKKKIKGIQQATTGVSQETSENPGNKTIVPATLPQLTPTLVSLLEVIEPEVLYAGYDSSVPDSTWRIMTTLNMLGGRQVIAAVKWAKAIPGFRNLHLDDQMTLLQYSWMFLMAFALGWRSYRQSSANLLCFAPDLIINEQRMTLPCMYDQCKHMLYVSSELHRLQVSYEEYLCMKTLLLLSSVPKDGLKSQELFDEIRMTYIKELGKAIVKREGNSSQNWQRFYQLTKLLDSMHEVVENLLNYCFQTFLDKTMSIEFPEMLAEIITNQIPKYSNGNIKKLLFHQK
Procedure, shortened: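 GR-bla HeLa cells (beta-lactamase reporter under glucocorticoid response element) were pre-plated 4 h at 37 C, treated with compounds plus 5 nM dexamethasone (final) for 18 h, then read by LiveBLAzer B/G FRET fluorescence after 2 h.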

[17] = qHTS assay for small molecule disruptors of the mitochondrial membrane potential (AID 720635); further: potency means the concentration at half of the fitted maximal effect
Procedure, shortened: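 HepG2 cells exposed to compound 1 hr at 37C, then Mito-MPS dye 30 min. Ratio read of aggregate (540/590 nm) versus monomer (490/535 nm) fluorescence.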

[18] = target: Glucocorticoid receptor (Homo sapiens) (UniProt P04150); experiment: qHTS assay to identify small molecule agonists of the glucocorticoid receptor (GR) signaling pathway (AID 720691; active means well fitted activation curve with a large enough effect in the signal ratio in the repeat runs, not every such curve was filed as active; the % refers to the signal ratio); conditions: GR-bla HeLa, beta-lactamase reporter ratio, 18 h; activation: at 62.4 µM (top of the series)
Procedure, shortened: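 GR-bla HeLa cells (beta-lactamase reporter under glucocorticoid response element) were plated 4 h at 37 C/5% CO2, given compounds in DMSO, and incubated 18 h at 37 C. LiveBLAzer B/G FRET substrate was added for 2 h at room temperature, then fluorescence intensity read.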

Measured: Potency

O=C(Oc1cccc2cccnc12)c1ccccc1
not listed: [17] | [18]
inactive: all other assays above

CCCN(CCC)c1c([N+](=O)[O-])cc(C(F)(F)F)c(N)c1[N+](=O)[O-]
active: [2] 30.5 µM | [17] 4.31 µM
not listed: [3] | [13] | [16] | [18]
inactive: all other assays above

COc1cc(-c2nc(NC(=O)c3cc4cc(C)cc(C)c4n3CC(=O)O)sc2CCC2CCCCC2)c(OC)cc1Cl
active: [2] 3.97 µM
not listed: [15] | [16] | [17] | [18]
inactive: all other assays above

CC(C)C(C)(C)C(C)(C)C(C)(C)S
not listed: [3] | [16] | [17] | [18]
inactive: all other assays above

CCCCCCCCCOC(=O)c1ccc(O)cc1
active: [2] 60.3 µM | [17] 4.27 µM
not listed: [3] | [16] | [18]
inactive: all other assays above

Fc1ccc([C@@H]2CCNC[C@H]2COc2ccc3c(c2)OCO3)cc1
active: [2] 33.5 µM
not listed: [13] | [16] | [17]
inactive: all other assays above

CCC1OCC(COc2ccc(Oc3ccccc3)cc2)O1 (stereo unspecified)
not listed: [16] | [17]
inactive: all other assays above

CNCc1cc(F)ccc1Oc1ccc(Cl)c(Cl)c1
not listed: [16] | [17]
inactive: all other assays above

CC(NN)c1ccccc1 (stereo unspecified)
not listed: [7] | [10]
inactive: all other assays above

c1cc(C(c2ccc(OCC3CO3)cc2)c2ccc(OCC3CO3)cc2)ccc1OCC1CO1 (stereo unspecified)
active: [16] 49 µM
not listed: [3] | [7] | [13] | [17]
inactive: all other assays above

CCCCCCCCS(=O)C(C)Cc1ccc2c(c1)OCO2 (stereo unspecified)
not listed: [14] | [16]
inactive: all other assays above

O=C(Nc1cccc([N+](=O)[O-])c1)c1cc2ccccc2cc1O
active: [2] 3.86 µM | [17] 0.154 µM
not listed: [3] | [13] | [14] | [15] | [16] | [18]
inactive: all other assays above

Oc1cc2ccccc2c2ccccc12
active: [2] 6.11 µM | [3] 19.3 µM | [17] 0.969 µM | [16] 19.5 µM
not listed: [18]
inactive: all other assays above

C[n+]1ccn(Cc2ccccc2)c1
not listed: [10] | [15]
inactive: all other assays above
